Molecules are shown by their SMILES. Inconclusive results are not listed. Unmarked numbers belong to inactive results. Calls of active or inactive are those of the source. The call rests on the fitted dose curve.
On the % scale 0 is the no-effect control and ±100 the full control effect; potency means the concentration at half of the fitted maximal effect.

The target in the assay is Progesterone receptor (Homo sapiens) (UniProt P06401). Description: qHTS assay to identify small molecule agonists of the progesterone receptor (PR) signaling pathway (AID 1346784). Further: nearly all actives have a fitted effect of over 30% in size. The conditions noted are these: PR-UAS-bla HEK293T, beta-lactamase FRET ratio, 16 h; series mostly up to 92.4 µM; activation: at the top concentration. From the text: U.S. Tox21 Program National Center for Advancing Translational Sciences [NCATS] NIH Chemical Genomics Center [NCGC] U.S. Environmental Protection Agency [EPA] National Institutes of Environmental Health Sciences [NIEHS] National Toxicology Program [NTP] U.S. Food and Drug Administration [FDA] […] Endocrine disrupting chemicals (EDCs) and their interactions with steroid hormone receptors like PR causes disruption of normal endocrine function. To identify the compounds that activate PR signaling, a PR-UAS-bla GripTite cell line i.e. PR-UAS-bla HEK 293T (Invitrogen, Carlsbad, CA, USA) containing a beta-lactamase reporter gene under the control of an Upstream Activator Sequence (UAS) was used to screen Tox21 10K compound library.
Progesterone receptor (Homo sapiens), sequence (P06401 whole entry, looked up): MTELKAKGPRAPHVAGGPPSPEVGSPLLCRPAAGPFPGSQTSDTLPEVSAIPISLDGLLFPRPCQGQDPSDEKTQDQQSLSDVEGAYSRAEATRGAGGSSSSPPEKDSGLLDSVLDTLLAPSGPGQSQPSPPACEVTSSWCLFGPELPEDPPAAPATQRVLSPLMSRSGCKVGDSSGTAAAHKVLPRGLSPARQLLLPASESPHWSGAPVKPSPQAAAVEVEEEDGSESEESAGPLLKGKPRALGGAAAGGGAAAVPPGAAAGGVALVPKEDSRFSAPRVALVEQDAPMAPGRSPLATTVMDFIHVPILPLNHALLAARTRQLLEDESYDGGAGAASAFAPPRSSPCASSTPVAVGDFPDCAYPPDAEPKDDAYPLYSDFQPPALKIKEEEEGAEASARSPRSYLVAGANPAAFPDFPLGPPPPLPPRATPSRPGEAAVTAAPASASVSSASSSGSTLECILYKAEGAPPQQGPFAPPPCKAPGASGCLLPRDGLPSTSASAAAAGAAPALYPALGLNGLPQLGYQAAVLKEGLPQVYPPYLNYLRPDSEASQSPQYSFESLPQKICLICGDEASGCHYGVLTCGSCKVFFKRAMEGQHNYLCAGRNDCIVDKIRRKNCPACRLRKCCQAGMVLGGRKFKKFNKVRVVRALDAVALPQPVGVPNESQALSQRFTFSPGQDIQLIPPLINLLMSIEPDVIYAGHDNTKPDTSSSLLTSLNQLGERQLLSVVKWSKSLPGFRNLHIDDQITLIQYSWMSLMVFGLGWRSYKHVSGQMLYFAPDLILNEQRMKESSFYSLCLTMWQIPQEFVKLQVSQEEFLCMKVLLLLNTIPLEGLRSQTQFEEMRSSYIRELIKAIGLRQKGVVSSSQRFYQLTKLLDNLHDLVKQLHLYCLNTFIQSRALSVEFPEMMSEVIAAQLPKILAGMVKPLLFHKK
Tox21 Assay Protocol Summary: PR-UAS-bla HEK 293T cells were dispensed at 3,000 cells/5 uL of assay medium containing 2% charcoal stripped FBS per well into black wall/clear-bottom 1536-well plates using a Multidrop Combi (ThermoFisher Scientific, Waltham, MA) dispenser. After the assay plates were incubated at a 37C and 5% CO2 for 6hr, 23 nL of compounds dissolved in DMSO, positive controls or DMSO only was transferred to the assay plate by a Pintool station (Kalypsys, San Diego, CA). The plates were incubated at 37C and 5% CO2 for 16hr. Then 1 uL of LiveBLAzer B/G FRET substrate was added using a BioRAPTR FRD (Flying Reagent Dispenser, Aurora Discovery, San Diego, CA). After the plates were incubated at room temperature for 2 hours, fluorescence intensity was measured by an Envision plate reader (PerkinElmer, Shelton, CT).
With `CC/C=C\CCOC(=O)CC`, the “activation” value was 0.723%. The same measure, in the same setting: the result for `NCC(=O)O` reads -0.192% [at 19 µM]; that for `C1CCCNCCC1`, -0.739%.

As for `CCC(=O)O[C@]1(C(=O)CCl)[C@@H](C)C[C@H]2[C@@H]3CCC4=CC(=O)C=C[C@]4(C)[C@@]3(F)[C@@H](O)C[C@@]21C`, the Potency is 0.9 nM (active).

As to `COc1ccc2cccc(CCNC(C)=O)c2c1`, the “activation” value is -1.73% [at 42.5 µM]. The same measure, in the same setting: the same measure for `C=C(C)C(=O)OCCO`: 1.52%. On the same count and under the same terms, the result for `O=S(=O)(Oc1ccc(Cl)cc1)c1ccccc1` reads 3.21%; that for `CC1=CC=C(C(C)C)CC1`, -2.39%; that for `O=[N+]([O-])c1cccc(S(=O)(=O)O)c1`, 20.9%. As to `C=C1[C@H]2CC[C@@H]3[C@H]2C(C)(C)CCC[C@]13C`, the “activation” value was -1.57%.

Take `CN1CCC(=C2c3ccccc3Sc3ccccc32)CC1`: the “activation” value is -2.79% [at 42.5 µM]. Same read-out and setting: the result for `COc1ccc(C)cc1[N+](=O)[O-]` reads -1.11%. As to `CC(=O)OC[C@H]1O[C@@H](n2ncc(=O)[nH]c2=O)[C@H](OC(C)=O)[C@@H]1OC(C)=O`, the “activation” value is -6.03% [at 42.5 µM]. Same read-out and setting: the same measure for `O=S(c1cc(Cl)cc(Cl)c1O)c1cc(Cl)cc(Cl)c1O`: -0.84% [at 42.5 µM].

For `COc1cc2nc(Cl)nc(N)c2cc1OC`, the “activation” value is 3.25% [at 42.5 µM]. Same read-out and setting: the same measure for `CC1CCC(=O)C1=O` (stereo not given): -5.33%; for `CC(CSC(=O)c1ccccc1)C(=O)N1C[C@@H](Sc2ccccc2)C[C@H]1C(=O)O` (stereo not given in full): -0.419% [at 19 µM]. For the molecule `CCCCC(CC)COC(=O)COc1ccc(Cl)cc1Cl` (stereo not given), the “activation” value is -0.762%. The same measure, in the same setting: the same measure for `CC(=O)c1ccc2c(c1)N(CCCN1CCC(CCO)CC1)c1ccccc1S2`: -3.35% [at 42.5 µM]; for `C#CCN(C)CCCOc1ccc(Cl)cc1Cl`: 0.291% [at 42.5 µM]; for `CCCCCCCCCCCC(=O)OC[C@@H](O)[C@H]1OC[C@H](OCCO)[C@H]1OCCO`: -1.07%. The same measure, in the same setting: the result for `CC(C)(COC(=O)c1ccccc1)COC(=O)c1ccccc1` reads 4.16%; that for `CCc1c(C(=O)NN2CCCCC2)nn(-c2ccc(Cl)cc2Cl)c1-c1ccc(Br)cc1`, 10.6%; that for `Cc1oc(-c2ccccc2)nc1CCOc1cccc2c1ccn2CCC(=O)O`, 4.02%. For the molecule `O=C1CCC(=O)O1`, the “activation” value was 0.644%. As for `NCC(=O)CCC(=O)O`, the “activation” value is 0.102% [at 42.5 µM]. `C/C(=C(\CCOP(=O)(O)O)SC(=O)c1ccccc1)N(C=O)Cc1cnc(C)nc1N`: the activation is -0.857% [at 8.39 µM]. The same measure, in the same setting: the same measure for `Cc1nn(C)c(Oc2ccccc2)c1/C=N/OCc1ccc(C(=O)OC(C)(C)C)cc1`: 8%; for `CN1Cc2cc(C(=O)N3CCC(C4CCNCC4)CC3)ccc2NC(CC(=O)O)C1=O` (stereo not given): 0.569% [at 42.5 µM]. On the same count and under the same terms, the same measure for `COc1cc2nc(N(C)CCCNC(=O)C3CCCO3)nc(N)c2cc1OC` (stereo not given): 4.26% [at 42.5 µM]; for `CCC(C)(C)CC`: -0.0654%. With `COc1ccc(C(=O)N2CCN(CC(=O)N3CCOCC3)CC2)cc1`, the “activation” value is 0.704% [at 42.5 µM]. The same measure, in the same setting: the result for `COc1cc2nc(N3CCN(C(=O)C4COc5ccccc5O4)CC3)nc(N)c2cc1OC` (stereo not given) reads 0.438% [at 42.5 µM]; that for `Cc1cc(N)c2cc(NC(=O)Nc3ccc4nc(C)cc(N)c4c3)ccc2n1`, 7.84% [at 42.5 µM]. Same read-out and setting: the same measure for `CC(C)O.CC(C)O.CCOC(=O)/C=C(\C)O.CCOC(=O)/C=C(\C)O.[Ti]`: -1.45%.

For the molecule `CCCCCCCN`, the “activation” value is -0.0675%. The same measure, in the same setting: the same measure for `COc1cccc(N(C)C(=S)Oc2ccc3c(c2)CCCC3)n1`: 1.89% [at 42.5 µM]; for `CCCCC(CC)CN1C(=O)C2C3C=CC(C3)C2C1=O` (stereo not given): 4.54%.

On to `Nc1ncn([C@H]2C[C@H](O)[C@@H](CO)O2)c(=O)n1`, for which the “activation” value is -2.34% [at 42.5 µM].

In the case of `C=C1C(=C/C=C2\CCC[C@]3(C)[C@@H]([C@H](C)/C=C/[C@@H](O)C4CC4)CC[C@@H]23)C[C@@H](O)C[C@@H]1O`, the “activation” value was 0.243% [at 42.5 µM].

These data come from PubChem BioAssay (Tox21).
